# Compound activity from PubChem.
# Rows were chosen to be rich in hits. Some 7.3% of all compounds tested hit in one or more screens of this group.
# HCMV antiviral: inhibitors of human cytomegalovirus; HFF cells, HCMV-luciferase reporter, 72 h; stronger effect = lower value; activity change, negative = inhibition, % at 57.5 µM; 410,000 compounds, 4.5% hits; in the data active = activity change below about -60%; inconclusive = no clear call, values can overlap the other calls; inactive = above about -39%
#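 Screen run at 2 compound doses on HFFs infected with reporter HCMV, MOI 1 PFU/cell. Luciferase activity from cell lysates at 72 h post infection gave inhibition relative to buffer-only and Salinomycin wells.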
# HCV inhibitor: inhibitors of hepatitis C virus infection | Potency, µM (top dose mostly 41.8 µM), for the others: top-dose activity change, negative = inhibition, most hits filed as inhibitors | 340,000 compounds, 3.4% hits | Huh7.5.1 HCVcc-Cre infection, luciferase reporter, 44 h; active = well fitted inhibition curve with a large enough effect; inconclusive = small, poorly fitted or top-dose-only effect, or another doubt; inactive = no such curve, though single readings can be large or run the other way; note: potency is the fitted concentration of half-maximal effect
#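 A cell-based infection assay in which seeded cells (1,000 per well) receive test compound after 4 h, are inoculated with HCVcc-Cre at approximately 0.5 moi, and are incubated 44 h before luminescence detection.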
# VACV Venus inh: inhibitors of vaccinia virus (Venus reporter) | Potency, µM (series often up to 36.5 µM), without a hit: at the top dose activity change, negative = inhibition, most hits filed as inhibitors | 330,000 compounds, 0.46% hits | Vaccinia virus Venus reporter expression, fluorescence; calls by dose curve; tested in A549 cells; note: potency is the fitted concentration of half-maximal effect; nearly all actives have a fitted effect of over 30% in size
# FMDV antiviral: antivirals against foot and mouth disease virus | FMDV antiviral cell-based qHTS | Potency, µM (doses to about 57.9 µM), for inactives: at the top dose activity change, negative = inhibition, actives largely listed as inhibitors | 410,000 compounds, 1.2% hits | AID 1159524; calls by dose curve; tested in HEK293T cells; note: read-out not given here; potency is the fitted concentration of half-maximal effect; nearly all actives have a fitted effect of over 45% in size
# Vaccinia mCherry: vaccinia inhibition (mCherry reporter) | Vaccinia virus mCherry reporter infection, fluorescence | Potency, µM (top dose mostly 36.5 µM), without a hit: at the top dose activity change, negative = inhibition, usual class: inhibitors | 310,000 compounds, 0.63% hits; calls by dose curve; tested in A549 cells; note: potency is the fitted concentration of half-maximal effect; nearly all actives have a fitted effect of over 35% in size
# Active calls of the source: *; i = inactive; ? = inconclusive; . = no result shown; [ ] = another dose, or the depositor's remark. % is set by controls: 0 for no effect and ±100 for the full control effect.
SMILES,HCMV antiviral,HCV inhibitor,VACV Venus inh,FMDV antiviral,Vaccinia mCherry
CC(C)(C)c1ccc(S(=O)(=O)/N=C2\C=C(NS(=O)(=O)c3ccccc3)C(=O)c3ccccc32)cc1,-10.9,-19.2%,6.9%,27.7%,i
CC(C)n1c(N2CCN(CC(=O)NCc3cccs3)CC2)nc2ccccc21,-13.6,-26.4%,.,0.0%,.
Cc1cc(C)cc(NS(=O)(=O)c2ccc3c(c2)CCCN3C(=O)C2CCC2)c1,-29.6,.,-22.8%,-15.7%,-29.9%
CC(C)=CCc1c2c(c3occ(-c4ccc(O)cc4)c(=O)c3c1O)C=CC(C)(C)O2,-105.7*,?,?,?,?
CS(=O)(=O)N1CCC2(CC1)CN(Cc1ccc(C#N)cc1)C2,.,.,.,-6.3%,.
CCCN1C(=O)c2ccccc2NC1c1ccc(Cl)c(Cl)c1 (centres undefined),-14.3,?,.,-5.1%,.
CC(=O)OC1CC(OC2C(O)CC(OC3C(O)CC(OC4CCC5(C)C(CCC6C5CCC5(C)C(C7=CC(=O)OC7)C(O)CC65O)C4)OC3C)OC2C)OC(C)C1OC1OC(CO)C(O)C(O)C1O (centres undefined),-100.8*,?,0.282µM*,?,0.282µM*
CC(=O)N1CCN(c2ccc(NC(=O)c3ccco3)cc2Cl)CC1,46.8,13.5%,-11.8%,5.8%,-8.6%
CCOC(=O)N1CCN(C(=O)c2ccccc2NC(=O)COc2ccccc2)CC1,-60.2*,?,-2.2%,?,i
CCSc1nc(-c2cccs2)nc2ccccc12,-1.5,3.98µM*,-9.7%,?,-17.6%
Cc1nn(C(C)C(=O)Nc2cccc(F)c2)c(=O)c2c1sc1ccccc12 (centres undefined),-12.7,.,-5.5%,-1.2%,i
Cc1cn2c(-c3ccc(Cl)cc3)nnc2s1,-5.8,10µM*,-12.5%,-11.2%,-8.4%
O=C(Cn1nnc(N2CCOCC2)n1)NN=Cc1ccccc1Cl,-12.5,.,.,.,.
Cn1c2nc(=O)n(-c3ccccc3)c(=O)c-2nc2c1CCCC2,.,.,-0.7%,-5.1%,i
Cc1cccc(NC(=O)c2cc([N+](=O)[O-])ccc2Cl)c1O,51.8,-22.9%,-7.8%,-21.4%,-5.8%
COc1ccccc1NC(=O)CSc1nnc(COc2ccc(Cl)cc2)n1Cc1ccco1,27.9,11.2µM*,.,-16.9%,.
COc1ccccc1NCc1cccn1-c1nnc(N2CCOCC2)s1,9.8,.,1.4%,28.1%,1.0%
Cc1ccc(NC(=S)N2CCCC(c3nc4ccccc4[nH]3)C2)cc1 (centres undefined),-26.0,2.51µM*,.,13.9%,.
O=C(Nc1ccc(Oc2ccccc2)cc1)c1ccc(F)c(S(=O)(=O)N2CCN(c3ccccc3F)CC2)c1,-78.7*,.,-25.2%,?,-25.8%
COc1ccc(C(=O)c2no[n+]([O-])c2C(=O)c2ccc(OC)cc2)cc1,-105.2*,?,0.0%,39.8µM*,-5.6%
COc1cc2ccccc2cc1C(=O)N(CCN(C)C)c1nc2c(OC)ccc(OC)c2s1,-36.3,?,?,?,-22.5%
O=C1CCC[C@H]2[C@@H](Cc3ccccc3)[C@@H](NCc3ccccc3)CC[C@]23CCCN13,-20.7,.,.,.,.
COc1ccc(C(=O)C/C(=C\C(=O)c2ccc(C)cc2)c2ccccc2)cc1,-97.9*,11.2µM*,.,-15.4%,.
O=S(=O)(c1ccc2c(c1)OCCO2)N1CCN(c2nc(-c3cccs3)nc3ccccc23)CC1,.,.,-10.1%,.,-0.6%
COc1cc(/C=C2/SC(=Nc3ccc(O)cc3)NC2=O)cc(OC)c1O,27.5,?,107.4%,-9.7%,i
SMILES,HCMV antiviral,HCV inhibitor,VACV Venus inh,FMDV antiviral,Vaccinia mCherry
Cc1nc(N2CCN(c3ccccn3)CC2)c2c(C)c(C(=O)Nc3c(F)cc(F)cc3Br)sc2n1,?,12.6µM*,.,-14.5%,.
Oc1c(N=NC(=S)Nc2ccccc2F)c2ccccc2n1Cc1ccccc1F,-26.3,12.6µM*,.,-11.3%,.
COc1ccccc1CCC(=O)Nc1ccc(S(=O)(=O)Nc2ncccn2)cc1,3.2,.,-5.7%,-16.2%,-6.9%
CC(C)CCOc1ccc(CC(=O)NO)cc1,.,.,-16.1%,.,4.3%
COc1ccc(O)c(CN2CCC3(CCC(CNC(=O)c4ccco4)O3)CC2)c1 (centres undefined),.,.,-11.1%,-10.6%,-21.7%
CCN1CCN(c2cc(C)c3cc(NC(=O)c4cccnc4Cl)ccc3n2)CC1,34.4,?,.,0.0%,.
COc1ccc(-c2nc(CSc3nc4ncccc4[nH]3)c(C)o2)cc1OC,26.0,.,-4.1%,-22.1%,-9.3%
C=CCN1C(=O)/C(=C2/Sc3ccc(OC)cc3N2C)SC1=Nc1ccccc1,-6.3,?,.,-7.0%,.
CC1CCN(C(C)C(=O)Nc2cc(S(=O)(=O)N3CCCCC3)ccc2Cl)CC1 (centres undefined),?,15.8µM*,-7.3%,-26.3%,-19.8%
C[C@H]1O[C@@H](O[C@H]2[C@@H](O)C[C@H](O[C@H]3[C@@H](O)C[C@H](O[C@H]4CC[C@@]5(C)[C@H](CC[C@@H]6[C@@H]5CC[C@]5(C)[C@@H](C7=CC(=O)OC7)CC[C@]65O)C4)O[C@@H]3C)O[C@@H]2C)C[C@H](O)[C@@H]1O,.,-11.0%[8.37 µM],0.0891µM*,?,7.08µM*
O=C(CCN1C(=O)/C(=C\c2ccccc2F)SC1=S)N1CCOCC1,1.7,.,12.6µM*,-18.6%,?
CCC(=O)Nc1ccc(N2CCN(C(=O)c3cccs3)CC2)cc1,17.4,14.2%,.,-4.3%,.
Cc1ccc(C)c(OCCn2c(-c3ccc(Cl)cc3)nc3ccccc3c2=O)c1C,36.6,.,8.8%,-6.7%,0.0%
Cn1cc(S(=O)(=O)N2CCCCCC2)cc1C(=O)N1CCN(c2ccc(Cl)cc2)CC1,?,.,-11.8%,?,-16.7%
CN(C)S(=O)(=O)c1cccc(-c2nn(-c3ccccc3)cc2/C=C2\SC(=S)NC2=O)c1,-82.0*,-8.6%,?,?,?
CC[C@@H](C)[C@H](NS(=O)(=O)c1cccc2ccccc12)C(=O)N[C@H](C=O)Cc1c[nH]c2ccccc12,.,.,-11.9%,-15.9%,-15.8%
CCOc1ccc2[nH]c3c(N4CCc5ccccc5C4)ncnc3c2c1,8.8,-79.0%,?,-50.8%,3.55µM*
CCN(CC)c1ccc(NC(=O)C(Cc2ccccc2)NS(=O)(=O)c2ccc(Br)s2)c(C)c1 (centres undefined),-10.3,.,-7.0%,27.7%,-8.2%
COc1ccc(-c2c([C@H]3[C@H]4C=CC[C@@H](C)[C@@H]4C(=O)N3Cc3ccccc3)ccc3ccccc23)cc1OC,-83.6*,?,?,?,-25.9%
COC(=O)c1ccccc1NC(=O)CSc1n[nH]c(-c2ccco2)n1,-1.7,3.3%,-10.2%,-19.0%,8.9%
COC(=O)[C@]12CCCCC=C1N(Cc1ccc(Cl)cc1Cl)C(=O)[C@H](CC(=O)NCc1ccc(OC)c(OC)c1)C2,-69.7*,.,-23.6%,31.6µM*,-11.3%
Cc1cc(C)c2oc(C(=O)Nc3nnc(C(C)C)s3)cc(=O)c2c1,-66.4*,-5.5%,.,0.5%,.
O=C1NC[C@H](Cc2ccc(O)cc2)N(C[C@@H]2CCCN2C[C@H](Cc2ccccc2)N2C[C@H](Cc3ccc(O)cc3)N(CC3CCCCCC3)C(=O)C2=O)C1=O,-20.1,.,-11.0%,15.4%,-0.6%
CCN(CC)c1ccc(NC(=O)c2cc(OC)cc(OC)c2)c(C)c1,-85.2*,?,?,-21.2%,?
Oc1ccccc1N=Cc1c(O)ccc2ccccc12,-69.9*,-7.0%,-22.2%,-1.0%,-21.4%
COc1ccccc1CNC(=O)c1oc2c(c1C)-c1nn(Cc3ccc(Cl)cc3)cc1CC2,9.8,.,-8.6%,-26.3%,-5.7%
O=CNCCCc1nc2ccccc2n1CCc1ccccc1,-14.7,22.3%,-16.0%,-11.1%,-14.3%
Cc1ccc2cccc(O)c2n1,.,.,-3.6%,.,-6.2%
O=C(CSc1ccccc1Cl)N1CCC(c2nc3ccccc3s2)CC1,2.0,?,?,35.5µM*,.
